Data taken from ChEMBL document CHEMBL4513216, “Probing the Open Global Health Chemical Diversity Library for Multistage-Active Starting Points for Next-Generation Antimalarials” (ACS Infect Dis, 2020).
About 8,600 (12%) of roughly 69,000 compounds showed an effect of 50% or more. Many of the other results were omitted from the sample, so strong results are more common in it than they were.

The compounds below were run on Plasmodium berghei (assay: Screen against P. berghei liver stage (PbLuc), transformed with Luciferase, at 10uM). Settings: tested at 10 uM.
Type: functional, HepG2

Compound	INHIBITION [%]
O=C(NCC1CC1)c1nnc2ccc(Cl)cc2n1	5.21
Cc1cc(NC(C)c2nncn2C2CCCC2)n2nc(C)cc2n1 (configuration not stated)	35.8
c1ccc(OCCCN2CCN(c3ccc4nncn4n3)CC2)cc1	86.1
O=C(c1cccc(O)c1)N1CCC2(CCN2c2ncccn2)C1 (configuration not stated)	27.7
CNC(=O)c1ccc(C(=O)N2CCCC(n3nc(C)cc3C)C2)cn1 (configuration not stated)	-11.9
CC(c1ccccn1)N(C)Cc1ccc(-n2cncn2)cc1 (configuration not stated)	28.5
Cc1nc(CN2CCCC(CCc3ccc(F)cc3F)C2)c[nH]1 (configuration not stated)	33.5
Cc1cccc(CN2CC[C@H]3[C@H]2CCN3Cc2cnn(C)c2)n1	51.6
COc1cccc(CC(=O)NC2CCCc3cn[nH]c32)c1 (configuration not stated)	33.4
COc1ccccc1NC(=O)N1CCCC1c1ccco1 (configuration not stated)	1.45
CC(C)c1cc(=O)[nH]c(C(C)(C)N)n1	-39.2
Cc1nn(CCC(=O)NC2CCCOC2)c(C)c1C (configuration not stated)	3.35
Cc1cc(NS(=O)(=O)c2ccc(C(=O)O)cc2F)ccc1F	-2.33
O=C(NC[C@]12COC[C@H]1CN(Cc1cccs1)C2)c1ccsc1	20.5
c1cc(-c2noc(CN3CCc4c(ncn4C4CC4)C3)n2)cs1	31.1
Cc1cc(C(F)(F)F)nc(N2CCN(Cc3nccn3C)CC2)n1	74
Clc1snnc1CN1CCN(c2nccs2)CC1	57.3
CCN(CC1CCOC1)C(=O)NCc1nnc2n1CCCCC2 (configuration not stated)	34.4
CN(C)c1ccc(CNC(=O)c2ccc(Cl)cc2F)cc1	14.2
CC(=O)Nc1ccc(Oc2cccc(CN3CCCC3)c2)cc1	27.9
O=C(Nc1ccc(-n2ccc(C(=O)O)n2)cc1)c1ccccc1	39.5
O=C(CCN1CCN(c2ccc3nncn3n2)CC1)NC1CCCC1	-51.5
Cc1nc[nH]c1CN1C[C@H]2CC[C@@H](C1)N(C(=O)c1cnn(C)c1)C2	10.7
Cc1ccc(CN2CCC3(CCN(Cc4ccncc4)CC3)CC2)cc1	33
Cc1noc(C(C)N2CCC(c3nc4ccccc4[nH]3)CC2)n1 (configuration not stated)	35.4
Cc1nnsc1C(=O)N1C[C@@H]2CC[C@H]1CN(c1cnccn1)C2	4.35

Compound	INHIBITION [%]
CC1CN(Cc2noc(C3CC3)n2)CCN1Cc1noc(C2CC2)n1 (configuration not stated)	33.8
CCc1cnc(CN(C)C(=O)NC2CCN(CC3CC3)C2)s1 (configuration not stated)	39.2
CCN(CC)C(=O)[C@@H]1C[C@@H](NC(=O)c2cccn2C2CC2)CN1C	20.5
CC(C)CNc1c(NCc2ccco2)c(=O)c1=O	-4.28
Fc1ccccc1CN1CCCC2(CCN(c3ncccn3)C2)C1 (configuration not stated)	74.9
CC(C)c1nc(CN2CCOC(Cn3cccn3)C2)no1 (configuration not stated)	-38.7
CC(C)CC(=O)N1CC(=O)N(CCc2ccccc2)CC(O)C1 (configuration not stated)	0.284
Cc1cc(NC(=O)NCC(C(C)C)N2CCOCC2)n(C)n1 (configuration not stated)	28.8
OC[C@@H]1CCCN1c1ccc(-c2nc(CCc3ccccc3)no2)cn1	43.9
CCN(C(=O)CN1CCn2c(C)nnc2C1)C1=CCCCC1	-6.46
c1cc(CNCC2CNc3ccnn3C2)cc(OC2CCCC2)n1 (configuration not stated)	60.7
c1cnc(N2C[C@H]3CCN(CC4CC4)C[C@H]3C2)cn1	58.4
Cc1ccsc1C(=O)N1CCc2ncc(CN3CCCC3)n2CC1	8.6
CCC/C=C/c1ccc(CN2CCN(C)CC2)cn1	-13.2
O=C(COc1cccc(F)c1)N1CCCCC1c1ccn2ccnc2n1 (configuration not stated)	1.11
COCCN1C(=O)C[C@H]2[C@H]1CCN2Cc1ccccc1	54.4
COc1c(CNCc2cccc(Cn3ccnc3C)c2)c(C)nn1C	43.3
CCc1c(C(=O)N2CCOC(C)(C)C2)cnn1-c1ccccn1	4.95
CCc1noc(C(C)N(C)CC(=O)Nc2ccc(Br)cc2C)n1 (configuration not stated)	74
CC(C)OCCCNC(=O)CN1C=Nc2ccccc2S1(=O)=O	12.7
Cc1cccc(S(=O)(=O)N2C[C@@H]3C[C@H](C(=O)NCC(C)C)[C@H](C2)O3)c1	45.2
CC(C)c1nnc(NC(=O)CN2C(=O)c3ccccc3NC2C(C)C)s1 (configuration not stated)	19.4
Cc1nnnn1CCC(=O)N1CCC2(CCC(=O)N(CC3CC3)C2)CC1	8.38
CCc1cc(CN(C)C(=O)c2cnn[nH]2)on1	-47.9
Cc1sc(Br)cc1S(=O)(=O)NCCCN	8.08
CC(=O)N(Cc1ncc(C(C)C)o1)C1CCN(CC2CCC2)C1 (configuration not stated)	32.65

Compound	INHIBITION [%]
Cc1cc(N2CCC(Cc3ccncc3)C2)ncn1 (configuration not stated)	-2.09
CC(C)(CO)Nc1c(NCc2ccccn2)c(=O)c1=O	6.34
Cn1cnc2c1CCN(Cc1csc(-c3ccccc3)n1)C2	23.6
COCc1cccc(C(=O)N2CCCC2)c1	1.98
CC(C)Cc1nc(C[S+]([O-])CC(=O)NCc2ccccc2)no1 (configuration not stated)	-5.1
Cn1cccc1C(=O)N1CCC2(CC1)CN(c1cncnc1)C(=O)CO2	11.4
COc1nc2ccccc2cc1CN1CCC(CNS(C)(=O)=O)C1 (configuration not stated)	7.15
Cc1nnc(N2C[C@H]3OCC[C@H]3[C@H](C(=O)NCC3CC3)C2)s1	66.9
COCc1cccc(C(=O)N2C[C@@H]3CC[C@H]2CN(Cc2cscn2)C3)n1	-38.6
CC(Nc1nc2c(cnn2C)c(=O)[nH]1)c1ccc2c(c1)CCCC2 (configuration not stated)	51
COc1cc(S(=O)(=O)N2CCc3ccccc32)cc(C(=O)O)c1OC	48.2
O=S(=O)(CC1CCCN1S(=O)(=O)C1CC1)c1ccccc1 (configuration not stated)	7.77
CC(=O)N1[C@H](Cn2cncn2)C[C@@H]2CN(Cc3ccncc3)CC[C@@H]21	55.9
CC(=O)N1CCCC1c1ccc(CN2CCOCC2)cn1 (configuration not stated)	35.625
O=C(NCc1cc(F)cc(Br)c1)C1(O)CCSCC1	-26.2
Cc1cccc(CC(=O)N2CCCC(c3n[nH]c4nccnc34)C2)c1 (configuration not stated)	50.8
Cc1cc(C)nc(NCCC(=O)Nc2ccc(Cn3cncn3)cc2)n1	55.1
O=C(NCCCNc1ccc(C(F)(F)F)cn1)c1ccc(F)cc1	67.3
CCN1CCN(C(=O)NC(C)c2noc(-c3ccccc3)n2)CC1 (configuration not stated)	51.1
c1ccc(-c2nc(CN3CCn4c(nnc4C4CC4)C3)co2)cc1	-40.2
Cc1nc(N2CCCC2)nc2c1CCN(Cc1ccsc1)CC2	4.1
CCOC(=O)C1CC2(CCCCC2)N2CCC(=O)N12 (configuration not stated)	54
Cn1cc(C2CC(=O)NC23CCN(Cc2nccs2)CC3)cn1 (configuration not stated)	-0.371
CNS(=O)(=O)CC(=O)N1CC2(CCCC2)c2c(F)cccc21	-17.2
Cc1cc(-n2nnc(C(=O)O)c2-c2ccncc2)ccc1F	49.9
Cc1ccc(N2CCC3(CC2)CNC(=O)CO3)nn1	21.7

Compound	INHIBITION [%]
Cc1c(C(C)NC(=O)Nc2ccccc2F)cnn1C (configuration not stated)	61.9
CC(NCc1ccccc1O)c1ccc(-n2ccnc2)cc1 (configuration not stated)	61.9
Cc1cccc(N2CC(c3nnc(N)s3)CC2=O)c1 (configuration not stated)	35
Cc1cccc(-n2cc3[nH]c(=O)[nH]n3c2=O)c1	36.3
Cc1[nH]ccc1C(=O)N(C)C1CC(=O)N(Cc2ccccc2)C1=O (configuration not stated)	54.4
O=C(NCCO)Nc1c(F)cc(F)cc1-c1ccccc1	33
NC(=O)NCC(=O)N1CCCC(c2nccn2CC2CCC2)C1 (configuration not stated)	17.5
CN(C)CCCNCCC(c1ccccc1)C1CCOC(C)(C)C1 (configuration not stated)	16.1
Cc1nc(CN(C)C2CCN(Cc3cccc4cccnc34)C2)no1 (configuration not stated)	25.3
CCCc1nnc(N2CCN(C3CCCC3)CC2)o1	26.5
CC(Oc1cccc(Cl)c1)C(=O)Nc1cnn(CC(=O)NC2CC2)c1 (configuration not stated)	10.7
Cc1nc(C2CCN(C(=O)CO)CC2)cc(N2CCOCC2)n1	36.8
CCc1nc(CN2CCN(C(=O)c3cncnc3CC)CC2)cs1	-86.365
Cc1nn(C)cc1-c1cc(C(F)F)nc2sc(C(N)=O)c(N)c12	1.86
COc1ccc(C[C@H]2CN(Cc3ccoc3)CC[C@H]2OC)cc1	63.3
CCSCCNc1nc2c(s1)c(C)nn2C	25.8
COCCN1C2(CCN(Cc3nccs3)C2)c2ccccc2S1(=O)=O (configuration not stated)	14.8
O=C(c1ccnc(CC2COc3ccccc3C2)c1)N1CCCC1 (configuration not stated)	31.5
CN(CCNS(C)(=O)=O)C(=O)c1ccc(Cl)c(Cl)c1	66.5
Cc1nn(C)c(Cl)c1C1CCCN1C(=O)c1ccc[nH]1 (configuration not stated)	25.1
COCCN(Cc1ccc(F)cc1Cl)C(=O)c1cnn(C)c1C	80.2
Cc1cc(NC2CCC(=O)N(C)C2)n2nccc2n1 (configuration not stated)	-41.8
Cc1nc(CN(C)C2CCN(Cc3ccc4c(c3)CCC4)C2)no1 (configuration not stated)	31.3
CC(NC(=O)NCCc1ccc(Cl)s1)c1ccccn1 (configuration not stated)	-12.1
